The source made the active and inactive calls.
Tests used:
[1] = test system: PRMT1 (protein arginine N-methyltransferase 1); experiment: small molecules binding arginine methyltransferase PRMT1 – biochemical, small-molecule microarray, 635 nm fluorescence, primary screen (AID 1088); conditions: higher = more signal;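 note: binding of Prmt1 protein to compounds spotted on small-molecule microarray slides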
[2] = growth effects on S. cerevisiae YJM789 – YJM789 clinical isolate, OD600, 24 h, basal, primary screen (AID 1089); conditions: higher = more signal, called active from +8 up or from −8 down;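 note: growth of clinical yeast isolate S. cerevisiae YJM 789 seeded 1000 cells per well; test concentration not given here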
[3] = S. pombe growth modifiers, basal conditions – strain 972, OD600, 24 h, no modulator, primary screen (AID 1090);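 note: basal condition with compound alone and no growth modifier present; test concentration not given here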; conditions: S. pombe 972 growth, higher = more signal, called active from +8 up or from −8 down
[4] = budding yeast growth modifiers under rapamycin – strain BY4716, OD600, 96 h, primary screen (AID 1091); note: test concentration not given here; conditions: S. cerevisiae BY4716 + rapamycin, higher = more signal, called active from +8 up or from −8 down
[5] = biological target: Torsin-1A-interacting protein 2 (Homo sapiens) (UniProt Q8NFQ8); experiment: small molecules binding lysate-expressed LULL1 – cell lysate, human LULL1 lysate, 635/667 nm fluorescence, primary screen (AID 1092); conditions: small-molecule microarray, hLULL1 lysate binding, 635 nm fluorescence; higher = more signal;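 note: probe is lysate of COS7 cells overexpressing human LULL1; score merges per-feature 667 nm fluorescence with signal-to-noise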
Chain of Torsin-1A-interacting protein 2 (Homo sapiens) (Q8NFQ8 whole entry, looked up): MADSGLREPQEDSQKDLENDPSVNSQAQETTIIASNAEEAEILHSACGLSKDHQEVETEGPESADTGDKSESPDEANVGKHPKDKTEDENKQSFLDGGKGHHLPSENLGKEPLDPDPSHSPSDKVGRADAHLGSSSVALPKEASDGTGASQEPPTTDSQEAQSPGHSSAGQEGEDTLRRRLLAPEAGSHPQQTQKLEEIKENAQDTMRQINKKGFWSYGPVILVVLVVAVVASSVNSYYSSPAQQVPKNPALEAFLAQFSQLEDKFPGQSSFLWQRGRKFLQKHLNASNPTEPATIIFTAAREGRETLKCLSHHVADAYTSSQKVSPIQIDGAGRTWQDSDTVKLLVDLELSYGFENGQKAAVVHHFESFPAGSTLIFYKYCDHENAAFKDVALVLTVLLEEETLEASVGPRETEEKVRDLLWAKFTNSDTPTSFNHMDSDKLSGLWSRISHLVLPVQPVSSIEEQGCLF

[6] = optical density change of DRC41 E. coli – strain DRC41, OD650, 24 h, E. coli filamentation project, primary screen (AID 1093);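 note: MC1000 strain lacking acrAB efflux and sulA so SOS filamentation is blocked; test concentration not given here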; conditions: E. coli DRC41 growth, higher = more signal, called active from +8 up or from −8 down
[7] = probe aLefty2 binding to arrayed compounds – biochemical, biotinylated probe, 635/667 nm fluorescence, primary screen (AID 1094); conditions: small-molecule microarray, higher = more signal;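 note: score merges spot fluorescence near 667 nm with spot signal-to-noise ratio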
[8] = test system: Noggin (protein binding on small-molecule microarray); experiment: small molecules binding Noggin protein – biochemical, 635/667 nm fluorescence, primary screen (AID 1095); conditions: 635 nm fluorescence, higher = more signal;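 note: score merges 667 nm feature fluorescence with signal to noise over triplicate slides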
[9] = biological target: Neurogenic locus notch homolog protein 3 (Homo sapiens) (UniProt Q9UM47); experiment: small molecules binding NOTCH3 protein – biochemical, 635/667 nm fluorescence, primary screen (AID 1096); conditions: small-molecule microarray, 635 nm fluorescence, higher = more signal
Chain of Neurogenic locus notch homolog protein 3 (Homo sapiens) (Q9UM47 whole entry, looked up): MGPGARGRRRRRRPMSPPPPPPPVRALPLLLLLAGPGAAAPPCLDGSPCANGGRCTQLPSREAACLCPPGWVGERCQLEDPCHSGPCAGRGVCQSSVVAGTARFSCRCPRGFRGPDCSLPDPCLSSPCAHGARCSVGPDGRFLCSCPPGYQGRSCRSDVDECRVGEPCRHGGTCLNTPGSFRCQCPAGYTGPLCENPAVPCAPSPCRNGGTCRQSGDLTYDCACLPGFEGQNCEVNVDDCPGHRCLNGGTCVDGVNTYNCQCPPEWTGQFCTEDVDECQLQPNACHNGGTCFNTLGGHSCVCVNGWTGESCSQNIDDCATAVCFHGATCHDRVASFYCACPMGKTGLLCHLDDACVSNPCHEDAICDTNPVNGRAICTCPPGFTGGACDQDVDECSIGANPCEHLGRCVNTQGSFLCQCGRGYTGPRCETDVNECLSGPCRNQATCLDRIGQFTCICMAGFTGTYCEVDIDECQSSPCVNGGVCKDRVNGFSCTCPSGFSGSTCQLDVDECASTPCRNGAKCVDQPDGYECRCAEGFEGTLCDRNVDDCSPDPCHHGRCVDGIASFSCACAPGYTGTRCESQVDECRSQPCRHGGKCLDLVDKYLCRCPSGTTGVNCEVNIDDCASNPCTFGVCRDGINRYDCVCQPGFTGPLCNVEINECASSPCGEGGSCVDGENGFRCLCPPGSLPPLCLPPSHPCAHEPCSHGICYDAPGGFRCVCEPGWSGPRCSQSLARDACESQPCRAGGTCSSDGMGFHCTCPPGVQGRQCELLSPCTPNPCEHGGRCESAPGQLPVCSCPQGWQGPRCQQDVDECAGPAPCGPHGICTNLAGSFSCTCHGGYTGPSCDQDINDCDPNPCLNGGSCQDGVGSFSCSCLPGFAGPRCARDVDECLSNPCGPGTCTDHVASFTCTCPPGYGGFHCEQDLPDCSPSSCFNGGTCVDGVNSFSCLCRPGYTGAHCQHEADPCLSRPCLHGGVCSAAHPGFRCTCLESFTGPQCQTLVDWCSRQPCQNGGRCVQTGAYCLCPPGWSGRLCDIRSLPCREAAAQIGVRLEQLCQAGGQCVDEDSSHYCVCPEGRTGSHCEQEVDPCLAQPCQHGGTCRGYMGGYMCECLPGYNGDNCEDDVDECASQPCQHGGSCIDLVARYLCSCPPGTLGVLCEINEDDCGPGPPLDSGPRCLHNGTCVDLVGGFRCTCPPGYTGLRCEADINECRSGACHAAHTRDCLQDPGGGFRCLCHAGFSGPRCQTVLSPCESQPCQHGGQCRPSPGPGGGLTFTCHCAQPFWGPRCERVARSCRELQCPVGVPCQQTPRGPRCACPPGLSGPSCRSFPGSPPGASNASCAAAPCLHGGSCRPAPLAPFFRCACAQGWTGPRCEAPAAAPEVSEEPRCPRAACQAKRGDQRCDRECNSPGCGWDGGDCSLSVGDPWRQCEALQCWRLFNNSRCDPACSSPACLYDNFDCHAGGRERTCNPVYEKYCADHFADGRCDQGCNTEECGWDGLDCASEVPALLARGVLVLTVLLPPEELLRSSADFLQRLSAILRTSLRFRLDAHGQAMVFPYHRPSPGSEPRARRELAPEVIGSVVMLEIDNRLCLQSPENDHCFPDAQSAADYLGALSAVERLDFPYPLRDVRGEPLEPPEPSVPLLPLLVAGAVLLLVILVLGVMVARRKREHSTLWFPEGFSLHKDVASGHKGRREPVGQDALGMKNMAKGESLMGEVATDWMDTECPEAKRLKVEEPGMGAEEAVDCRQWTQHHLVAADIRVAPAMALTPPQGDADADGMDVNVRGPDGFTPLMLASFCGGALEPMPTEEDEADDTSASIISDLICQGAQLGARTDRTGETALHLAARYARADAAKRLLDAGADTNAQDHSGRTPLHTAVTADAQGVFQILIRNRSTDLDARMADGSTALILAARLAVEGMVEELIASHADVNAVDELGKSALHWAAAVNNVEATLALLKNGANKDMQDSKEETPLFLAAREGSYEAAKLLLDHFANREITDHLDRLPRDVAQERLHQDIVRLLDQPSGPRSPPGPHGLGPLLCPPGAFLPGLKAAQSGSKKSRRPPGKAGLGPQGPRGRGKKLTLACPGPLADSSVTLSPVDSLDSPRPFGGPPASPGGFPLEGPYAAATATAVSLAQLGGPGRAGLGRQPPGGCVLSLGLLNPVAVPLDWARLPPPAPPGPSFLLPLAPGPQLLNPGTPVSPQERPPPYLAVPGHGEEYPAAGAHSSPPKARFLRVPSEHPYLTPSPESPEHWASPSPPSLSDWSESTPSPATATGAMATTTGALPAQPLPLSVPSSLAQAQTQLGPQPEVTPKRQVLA

[10] = probe aEGFR binding to arrayed compounds – biochemical, biotinylated probe, 635/667 nm fluorescence, primary screen (AID 1097); conditions: small-molecule microarray, higher = more signal;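 note: probe is a biotinylated anti-EGFR antibody binding compounds printed on slides; score combines fluorescence near 667 nm and signal to noise of each spot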

## COC(=O)C(CC#Cc1ccc2c(c1)[C@]1(C(=O)N2)[C@H](C(=O)N2CCN(c3ncccn3)CC2)[C@H]2C(=O)O[C@H](c3ccccc3)[C@H](c3ccccc3)N2[C@@H]1c1ccc(O)cc1)C(=O)OC
[1]
  composite z-score: 1.53
[2]
  z-score: 1.04 (inactive)
[3]
  z-score: 1.1 (inactive)
[4]
  z-score: 0.183 (inactive)
[5]
  composite z-score: 3.25
[6]
  z-score: -0.333 (inactive)
[7]
  composite z-score: 0.759
[8]
  composite z-score: 1.73
[9]
  composite z-score: 1.01
[10]
  composite z-score: 1.05

## CC1C2C(CCCO)=CC(C3C(=O)N(C(N)=O)C(=O)C23)N1Cc1cccc(OC(F)(F)F)c1 (stereo not given)
[1]
  composite z-score: 1.31
[2]
  z-score: -3.02 (inactive)
[3]
  z-score: -0.198 (inactive)
[4]
  z-score: 0.58 (inactive)
[5]
  composite z-score: 2.79
[6]
  z-score: 0.262 (inactive)
[7]
  composite z-score: -0.139
[8]
  composite z-score: 0.487
[9]
  composite z-score: 0.628
[10]
  composite z-score: -0.0828

## O=C1O[C@H](c2ccccc2)[C@H](c2ccccc2)N2[C@H]1[C@@H](C(=O)Nc1nc3ccccc3s1)[C@]1(C(=O)Nc3ccccc31)[C@H]2c1ccccc1OCCO
[1]
  composite z-score: 1.5
[2]
  z-score: 1.91 (inactive)
[3]
  z-score: 2.2 (inactive)
[4]
  z-score: 3.94 (inactive)
[5]
  composite z-score: 3.09
[6]
  z-score: 0.732 (inactive)
[7]
  composite z-score: 0.229
[8]
  composite z-score: 0.712
[9]
  composite z-score: 0.595
[10]
  composite z-score: -0.0828

## COc1ccc(CCNC(=O)[C@@]2(c3ccc([N+](=O)[O-])cc3)CC(=O)N(C3CCCCC3)[C@@H]2c2ccc(CO)cc2I)cc1
[1]
  composite z-score: 1.39
[2]
  z-score: 0.717 (inactive)
[3]
  z-score: 0.0908 (inactive)
[4]
  z-score: 5.88 (inactive)
[5]
  composite z-score: 2.34
[6]
  z-score: 0.793 (inactive)
[7]
  composite z-score: -0.0544
[8]
  composite z-score: 0.153
[9]
  composite z-score: 0.594
[10]
  composite z-score: 0.227

## O=C(NC1CC1)[C@@H]1c2ccccc2C(=O)N(C2CCCCC2)[C@H]1c1ccc(CO)cc1
[1]
  composite z-score: 0.384
[2]
  z-score: 0.116 (inactive)
[3]
  z-score: -0.0911 (inactive)
[4]
  z-score: 0.0861 (inactive)
[5]
  composite z-score: 2.76
[6]
  z-score: 0.398 (inactive)
[7]
  composite z-score: 0.322
[8]
  composite z-score: -0.923
[9]
  composite z-score: 0.25
[10]
  composite z-score: 0.595

## CO[C@H]1O[C@H](CO)[C@@H](OC(=O)Nc2cccc(F)c2)[C@H](OC(=O)c2cc3ccccc3[nH]2)[C@H]1OC(=O)c1cc2ccccc2[nH]1
[1]
  composite z-score: 0.669
[2]
  z-score: -2 (inactive)
[3]
  z-score: 0.201 (inactive)
[4]
  z-score: 0.296 (inactive)
[5]
  composite z-score: 0.338
[6]
  z-score: -0.178 (inactive)
[7]
  composite z-score: -0.15
[8]
  composite z-score: 0.696
[9]
  composite z-score: 0.0453
[10]
  composite z-score: -0.1

## COc1ccc(C(O)C2C=CC3C(=O)N(C)C(=O)C3N2Nc2ccccc2)cc1 (stereo not given)
[1]
  composite z-score: 1.29
[2]
  z-score: -0.0991 (inactive)
[3]
  z-score: -0.546 (inactive)
[4]
  z-score: 0.695 (inactive)
[5]
  composite z-score: 3.3
[6]
  z-score: -0.238 (inactive)
[7]
  composite z-score: 0.156
[8]
  composite z-score: -0.357
[9]
  composite z-score: 1.06
[10]
  composite z-score: 0.147

## CCCCN1CC=CC23O[C@@H]4/C=C\CCCOC(=O)C4[C@H]2C(=O)N(CCCCCCO)[C@@H]3C1=O (stereo not given in full)
[1]
  composite z-score: 0.988
[2]
  z-score: -0.917 (inactive)
[3]
  z-score: -0.818 (inactive)
[4]
  z-score: -0.771 (inactive)
[5]
  composite z-score: 3.56
[6]
  z-score: 1.79 (inactive)
[7]
  composite z-score: -0.19
[8]
  composite z-score: -0.676
[9]
  composite z-score: -0.0185
[10]
  composite z-score: -0.262

## C[N+](C)(C)CCCC[C@@H]1NC(=O)[C@H]2C[C@@H](C(=O)NCCCCCN)[C@@H](c3ccc(O)cc3)N2C1=O
[1]
  composite z-score: 1.54
[2]
  z-score: -0.407 (inactive)
[3]
  z-score: -2.01 (inactive)
[4]
  z-score: -1.2 (inactive)
[5]
  composite z-score: 3.06
[6]
  z-score: -0.162 (inactive)
[7]
  composite z-score: 0.0829
[8]
  composite z-score: 1.57
[9]
  composite z-score: 1.11
[10]
  composite z-score: 0.152

## Cc1ccc(N2C(=O)c3ccccc3[C@@H](C(=O)NCCN3CCOCC3)[C@@H]2c2ccc(CO)cc2)nc1
[1]
  composite z-score: 0.722
[2]
  z-score: 0.333 (inactive)
[3]
  z-score: -0.33 (inactive)
[4]
  z-score: -1.59 (inactive)
[5]
  composite z-score: 0.58
[6]
  z-score: 0.346 (inactive)
[7]
  composite z-score: -0.0798
[8]
  composite z-score: 0.0453
[9]
  composite z-score: 0.248
[10]
  composite z-score: -0.197

## C[C@]12C(=O)N(CCO)[C@@H]3C(=O)N(c4ccc(Cl)cc4)CC=CC31O[C@@H]1/C=C\CCCOC(=O)C12 (stereo not given in full)
[1]
  composite z-score: -0.0919
[2]
  z-score: -0.174 (inactive)
[3]
  z-score: -0.13 (inactive)
[4]
  z-score: 0.169 (inactive)
[5]
  composite z-score: -0.236
[6]
  z-score: 0.125 (inactive)
[7]
  composite z-score: 0.034
[8]
  composite z-score: -0.464
[9]
  composite z-score: 0.0111
[10]
  composite z-score: -0.216

## CO[C@H]1O[C@H](CO)[C@@H](OC(=O)Nc2ccccc2)[C@@H]2OC(=O)[C@@H](Cc3ccccc3)C/C=C/C[C@H](Cc3ccccc3)C(=O)O[C@@H]12
[1]
  composite z-score: 1.2
[2]
  z-score: 0.552 (inactive)
[3]
  z-score: -0.0693 (inactive)
[4]
  z-score: 1.04 (inactive)
[5]
  composite z-score: 1.41
[6]
  z-score: 0.386 (inactive)
[7]
  composite z-score: 0.142
[8]
  composite z-score: -0.0235
[9]
  composite z-score: -0.151
[10]
  composite z-score: -0.0697

## COc1ccc([Si](C)(C)[C@@H]2[C@@H](CC(=O)N3Cc4ccccc4C[C@H]3CO)O[C@]3(C(=O)N(Cc4ccc(I)cc4)c4ccccc43)[C@H]2C)cc1
[1]
  composite z-score: 1.57
[2]
  z-score: 0.391 (inactive)
[3]
  z-score: 0.956 (inactive)
[4]
  z-score: 2.07 (inactive)
[5]
  composite z-score: 0.603
[6]
  z-score: 2.19 (inactive)
[7]
  composite z-score: 0.0007
[8]
  composite z-score: 1.92
[9]
  composite z-score: 1.1
[10]
  composite z-score: -0.0982

## [N-]=[N+]=NCc1ccccc1[C@H]1OC(c2ccc(OCCCO)cc2)=N[C@@]1(Cc1ccccc1N=[N+]=[N-])C(=O)N1CCOCC1
[1]
  composite z-score: 1.58
[2]
  z-score: -0.8 (inactive)
[3]
  z-score: 1.23 (inactive)
[4]
  z-score: 4.53 (inactive)
[5]
  composite z-score: 3.36
[6]
  z-score: 0.175 (inactive)
[7]
  composite z-score: -0.0133
[8]
  composite z-score: 0.123
[9]
  composite z-score: 1.11
[10]
  composite z-score: -0.0031

## COc1ccc(C(=O)Nc2ccc(CN3C(=O)[C@]4(O[C@H](CC(=O)N(CCO)Cc5ccccc5)[C@@H]([Si](C)(C)c5ccc(OC)cc5)[C@@H]4C)c4ccccc43)cc2)cc1
[1]
  composite z-score: 1.54
[2]
  z-score: 0.517 (inactive)
[3]
  z-score: 1.03 (inactive)
[4]
  z-score: 3.41 (inactive)
[5]
  composite z-score: 2.03
[6]
  z-score: 1.6 (inactive)
[7]
  composite z-score: -0.235
[8]
  composite z-score: 1.08
[9]
  composite z-score: 0.565
[10]
  composite z-score: -0.096

Source: PubChem BioAssay
